Data published in PubChem BioAssay (EPA / NIEHS).
Calls of active or inactive are those of the source. Rule for the calls: active = hit-call score of the fitted dose curve at least 0.9, where 1 is the maximum; inactive = score below 0.9.

Assays:
[1] = target: Paired box protein Pax-6 (Homo sapiens) (UniProt P26367); assay: ATG_Pax6_CIS: Attagene CIS-FACTORIAL HepG2 Assay for human Paired Box 6 (PAX6) (AID 2282956); conditions: HepG2 CIS-FACTORIAL PAX6 reporter transcription, RNA readout; actives raise or lower the signal
Chain of Paired box protein Pax-6 (Homo sapiens) (P26367 whole entry, looked up): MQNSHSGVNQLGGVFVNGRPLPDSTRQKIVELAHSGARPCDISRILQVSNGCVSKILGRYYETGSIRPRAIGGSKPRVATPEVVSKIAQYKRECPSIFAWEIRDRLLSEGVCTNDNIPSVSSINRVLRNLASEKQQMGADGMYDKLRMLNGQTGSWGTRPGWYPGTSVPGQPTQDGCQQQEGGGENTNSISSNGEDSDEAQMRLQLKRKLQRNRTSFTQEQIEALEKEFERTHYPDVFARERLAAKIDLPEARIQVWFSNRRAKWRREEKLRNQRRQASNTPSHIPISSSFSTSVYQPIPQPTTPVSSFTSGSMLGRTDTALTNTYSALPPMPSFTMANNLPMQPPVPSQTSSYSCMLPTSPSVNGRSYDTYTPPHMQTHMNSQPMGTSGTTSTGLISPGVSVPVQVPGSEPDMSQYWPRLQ
Summary of the method: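 Values derive from bidirectional curve fitting of reporter mRNA signal relative to DMSO. HepG2 cells bearing transfected cis-regulated MRTUs were exposed for 24 h; transcripts were read by RT-PCR and capillary electrophoresis.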

[2] = ATG_PXRE_CIS: Attagene CIS-FACTORIAL HepG2 Assay for human Pregnane X Receptor Element (PXRE) (AID 2282957); conditions: HepG2 Attagene CIS-FACTORIAL PXRE reporter, mRNA; actives raise or lower the signal
Summary of the method: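 Reporter transcripts under endogenous PXR-responsive cis-regulation quantified from total RNA of transfected HepG2 cells 24 h post-dosing, via RT-PCR with fluorescent primer extension and capillary electrophoresis. Gain or loss of signal fitted against DMSO baseline.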

[3] = ATG_PPRE_CIS: Attagene CIS-FACTORIAL HepG2 Assay for human Peroxisome Proliferator-activated Response Element (PPRE) (AID 2282958); conditions: HepG2 PPRE cis-element reporter, Attagene transcription factor profiling; actives raise or lower the signal
Summary of the method: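 Transcript-level reporter induction in transfected HepG2 cells after 24 h chemical exposure, quantified by fluorescence from RT-PCR products separated by capillary electrophoresis.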

[4] = ATG_RORE_CIS: Attagene CIS-FACTORIAL HepG2 Assay for human RAR-related Orphan Receptor Element (RORE) (AID 2282959); conditions: HepG2 Attagene cis-factorial RORE reporter, mRNA; actives raise or lower the signal
Summary of the method: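 Multiplexed reporter assay measuring mRNA induction from a cis promoter element in transiently transfected HepG2 cells after 24 h treatment. Detection via RT-PCR and capillary electrophoresis fluorescence; DMSO serves as baseline.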

[5] = ATG_Sox_CIS: Attagene CIS-FACTORIAL HepG2 Assay for human SRY-box transcription factor (SOX) (AID 2282960); conditions: HepG2 Attagene cis-factorial SOX reporter, mRNA; actives raise or lower the signal
Summary of the method: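 Cells were transfected with reporter constructs under cis-regulatory promoters, then exposed to chemicals for 24 h. Reporter transcripts were quantified by fluorescence after RT-PCR and capillary electrophoresis; activity was fitted in both directions against DMSO.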

[6] = target: Transcription factor Sp1 (Homo sapiens) (UniProt P08047); assay: ATG_Sp1_CIS: Attagene CIS-FACTORIAL HepG2 Assay for human Specificity Protein 1 (Sp1) (AID 2282961); conditions: HepG2 Sp1 cis-reporter transcription, actives raise or lower the signal
Chain of Transcription factor Sp1 (Homo sapiens) (P08047 whole entry, looked up): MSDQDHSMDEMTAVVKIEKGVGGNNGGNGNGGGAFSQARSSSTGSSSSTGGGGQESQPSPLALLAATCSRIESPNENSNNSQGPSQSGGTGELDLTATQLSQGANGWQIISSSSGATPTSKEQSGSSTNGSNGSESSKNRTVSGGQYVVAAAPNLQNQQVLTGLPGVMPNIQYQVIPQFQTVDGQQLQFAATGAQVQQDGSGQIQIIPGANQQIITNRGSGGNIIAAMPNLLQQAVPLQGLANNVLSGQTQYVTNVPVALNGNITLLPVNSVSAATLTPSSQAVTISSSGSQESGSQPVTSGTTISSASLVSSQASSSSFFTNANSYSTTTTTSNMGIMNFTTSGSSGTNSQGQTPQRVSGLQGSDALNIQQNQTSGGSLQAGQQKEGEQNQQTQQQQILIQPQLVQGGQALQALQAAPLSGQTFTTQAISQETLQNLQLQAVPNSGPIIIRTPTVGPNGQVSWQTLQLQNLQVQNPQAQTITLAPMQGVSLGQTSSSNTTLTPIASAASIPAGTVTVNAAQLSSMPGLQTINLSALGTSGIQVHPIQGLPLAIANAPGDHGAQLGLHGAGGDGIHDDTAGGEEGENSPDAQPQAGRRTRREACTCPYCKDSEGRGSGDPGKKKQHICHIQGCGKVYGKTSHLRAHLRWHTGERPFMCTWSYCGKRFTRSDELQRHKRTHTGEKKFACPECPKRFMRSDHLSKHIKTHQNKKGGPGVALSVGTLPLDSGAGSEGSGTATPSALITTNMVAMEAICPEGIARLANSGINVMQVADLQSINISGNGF
Summary of the method: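 Measures mRNA induction of an Sp1-linked reporter in HepG2 cells 24 h post-dosing. Multiplexed reporters read by RT-PCR and capillary electrophoresis; DMSO serves as negative control and baseline.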

[7] = ATG_SREBP_CIS: Attagene CIS-FACTORIAL HepG2 Assay for human Sterol Regulatory Element Binding (SREBP) (AID 2282962); conditions: HepG2 Attagene cis-factorial SREBP reporter, mRNA; actives raise or lower the signal
Summary of the method: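 Values derive from bidirectional curve fitting with DMSO as baseline. The underlying measurement is reporter mRNA from cis-element-regulated units in transiently transfected HepG2, quantified by RT-PCR and capillary electrophoresis after 24 h exposure.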

[8] = target: Signal transducer and activator of transcription 3 (Homo sapiens) (UniProt P40763); assay: ATG_STAT3_CIS: Attagene CIS-FACTORIAL HepG2 Assay for human Signal Transducer and Activator of Transcription 3 (STAT3) (AID 2282963); conditions: HepG2, Attagene cis-factorial STAT3 reporter transcription; actives raise or lower the signal
Chain of Signal transducer and activator of transcription 3 (Homo sapiens) (P40763 whole entry, looked up, the tested form may be a part): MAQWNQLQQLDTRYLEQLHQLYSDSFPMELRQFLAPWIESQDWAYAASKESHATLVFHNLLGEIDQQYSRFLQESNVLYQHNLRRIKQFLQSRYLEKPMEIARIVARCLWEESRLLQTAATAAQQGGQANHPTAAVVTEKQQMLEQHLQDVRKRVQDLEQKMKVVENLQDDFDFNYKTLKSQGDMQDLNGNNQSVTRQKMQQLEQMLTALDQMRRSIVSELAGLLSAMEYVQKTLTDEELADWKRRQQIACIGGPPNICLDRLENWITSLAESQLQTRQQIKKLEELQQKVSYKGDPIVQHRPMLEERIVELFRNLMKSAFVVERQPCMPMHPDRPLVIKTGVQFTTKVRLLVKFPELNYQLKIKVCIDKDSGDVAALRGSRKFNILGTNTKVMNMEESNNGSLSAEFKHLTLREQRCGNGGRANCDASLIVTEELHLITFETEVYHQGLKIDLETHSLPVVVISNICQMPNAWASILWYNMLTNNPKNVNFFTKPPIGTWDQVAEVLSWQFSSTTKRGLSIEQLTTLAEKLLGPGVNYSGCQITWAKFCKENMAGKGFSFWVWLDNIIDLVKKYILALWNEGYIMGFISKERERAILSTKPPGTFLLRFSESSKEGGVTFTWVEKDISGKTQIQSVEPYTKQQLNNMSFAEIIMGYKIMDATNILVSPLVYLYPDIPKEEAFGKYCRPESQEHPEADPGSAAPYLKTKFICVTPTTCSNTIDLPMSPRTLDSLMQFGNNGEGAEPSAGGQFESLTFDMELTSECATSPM
Summary of the method: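 Fluorescence intensity of 6-FAM-labelled reporter fragments, separated by capillary electrophoresis after RT-PCR, gave the signal. Cells were HepG2 transfected with cis-element reporter units and treated 24 h; fitting was bidirectional relative to DMSO.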

[9] = ATG_TA_CIS: Attagene CIS-FACTORIAL HepG2 Assay for human TA Basal Promoter (AID 2282964); conditions: HepG2 Attagene CIS-factorial TA basal promoter reporter; actives raise or lower the signal
Summary of the method: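 Background internal-marker endpoint from a 52-component HepG2 cis-reporter panel. Cells treated 24 h; reporter transcripts quantified via RT-PCR and CE fluorescence against DMSO baseline.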

[10] = ATG_TCF_b_cat_CIS: Attagene CIS-FACTORIAL HepG2 Assay for human T-Cell-Factor with beta-catenin (TCF/b-cat) (AID 2282965); conditions: HepG2 TCF/beta-catenin cis-reporter transcription, actives raise or lower the signal
Summary of the method: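 HepG2 cells transiently transfected with cis-promoter-driven multiplexed reporter units; reporter mRNA measured 24 h after dosing by RT-PCR, FAM labelling, HpaI digestion and capillary electrophoresis. Bidirectional fitting relative to DMSO baseline.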

Measured: AC50

Nc1ncn([C@@H]2O[C@H](CO)[C@@H](O)[C@H]2O)c(=O)n1
active: [10] 0.975 µM
inactive: all other assays above

CCC(CO)CO
inactive: all assays above

CC(=O)c1ccc2c(c1)CCCC2
active: [2] 26.4 µM
inactive: all other assays above

Clc1nc2ccccc2s1
inactive: all assays above

CCOCC(=O)O
active: [2] 72 µM
inactive: all other assays above

O=C(Oc1ccccc1)c1ccc2ccccc2c1O
active: [2] 21.5 µM | [3] 41.6 µM | [4] 34.3 µM | [8] 26.1 µM | [9] 54.9 µM
inactive: all other assays above

CC(C)c1ccc(C=O)cc1
inactive: all assays above

CC(C)=CC1CC(C)CCO1 (stereo not drawn)
inactive: all assays above

CC(C)(C)C(=O)CCc1ccc(Cl)cc1
active: [2] 9.79 µM
inactive: all other assays above

C=CC(C)(C)C
inactive: all assays above

CC[C@H]1OC(=O)[C@H](C)[C@@H](O[C@H]2C[C@@](C)(OC)[C@@H](O)[C@H](C)O2)[C@H](C)[C@@H](O[C@@H]2O[C@H](C)C[C@H](N(C)C)[C@H]2O)[C@](C)(O)C[C@@H](C)C(=NOCOCCOC)[C@H](C)[C@@H](O)[C@]1(C)O
inactive: all assays above

COC(=O)c1ccccc1OC
inactive: all assays above

Cc1ccc(C2OC[C@@H]3OC(c4ccc(C)cc4)O[C@H]([C@H](O)CO)[C@@H]3O2)cc1 (stereo partly drawn)
active: [2] 12.9 µM
inactive: all other assays above

CCCCCC(C)O (stereo not drawn)
inactive: all assays above

Cc1cc(C)c(C)c(C)c1
inactive: all assays above

CCC(=O)Oc1ccc(/C(CC)=C(\CC)c2ccc(OC(=O)CC)cc2)cc1
inactive: [3] | [4] | [7] | [8]
active: [1] 37.8 µM | [2] 2.95 µM | [5] 37.8 µM | [6] 23.4 µM | [9] 38.2 µM | [10] 26.4 µM

CCCCCCCC(C)=O
inactive: all assays above

C=C1C2CCC(C2)C1(C)C (stereo not drawn)
active: [2] 31.4 µM
inactive: all other assays above

CC1=NN(c2cc(S(=O)(=O)O)ccc2Cl)C(=O)C1N=Nc1ccccc1 (stereo not drawn)
inactive: all assays above

CC(=O)c1ccc[nH]1
inactive: all assays above

CCCC(=O)OCc1ccccc1
inactive: all assays above

CCOC(=O)c1ccc(N(C)C)cc1
active: [2] 28.1 µM
inactive: all other assays above

CC(=O)Oc1ccc(C(C)=O)cc1
inactive: all assays above

C=C(C)CCO
active: [2] 5.16 µM
inactive: all other assays above

CCC(C)OC(=O)c1ccc(O)cc1 (stereo not drawn)
active: [2] 27.8 µM | [3] 100 µM
inactive: all other assays above

NC(=O)N=NC(N)=O
inactive: all assays above

CC(=O)C=CC1C(C)=CCC(C)C1(C)C (stereo not drawn)
active: [2] 0.972 µM
inactive: all other assays above

CCCc1ccc(OC)cc1
inactive: all assays above

Nc1ccc(-c2ccc(F)cc2)cc1
active: [2] 27.4 µM
inactive: all other assays above

Nc1ccc(Oc2ccc(N)c(N)c2)cc1
active: [3] 58.4 µM | [4] 27.5 µM
inactive: all other assays above

O=C1Nc2ccccc2C1(c1ccc(O)cc1)c1ccc(O)cc1
active: [1] 70.7 µM | [5] 63.9 µM | [7] 27.2 µM | [9] 61.7 µM | [10] 40.9 µM
inactive: [2] | [3] | [4] | [6] | [8]

CCc1nccnc1C
not listed: [7]
inactive: all other assays above

NC(=O)C1CO1 (stereo not drawn)
not listed: [7]
inactive: all other assays above

COC(=O)c1cc(Cl)ccc1[N+](=O)[O-]
active: [2] 76.1 µM
not listed: [7]
inactive: all other assays above

Nc1ccc(N=Nc2ccccc2)c(N)n1
active: [3] 100 µM | [4] 51.6 µM
inactive: all other assays above

Cc1cccc(N(C)C(=S)Oc2ccc3ccccc3c2)c1
active: [2] 0.61 µM | [3] 24.4 µM | [4] 20.5 µM
inactive: all other assays above

O=CC1CC1
not listed: [9]
inactive: all other assays above

CC1(C)S[C@@H]2[C@H](NC(=O)COc3ccccc3)C(=O)N2[C@H]1C(=O)O
active: [2] 4.35 µM
not listed: [7]
inactive: all other assays above

c1c[nH]cn1
active: [2] 63.8 µM
not listed: [9]
inactive: all other assays above

Cc1cccc(N)n1
inactive: all assays above

S=C(NC1CCCCC1)NC1CCCCC1
active: [2] 4.14 µM
inactive: all other assays above

N#CCc1ccc(Cl)cc1Cl
active: [2] 61.8 µM
inactive: all other assays above

c1ccc(-c2ccccn2)nc1
not listed: [7]
inactive: all other assays above

CCN(CC#N)c1cccc(C)c1
active: [2] 45.3 µM
not listed: [9]
inactive: all other assays above

CCOc1nc(F)cc2nc(S(=O)(=O)Nc3c(Cl)cccc3C(=O)OC)nn12
active: [2] 7.46 µM
not listed: [7]
inactive: all other assays above

O=C(C=Cc1ccccc1)OCc1ccccc1
active: [2] 13.2 µM
not listed: [9]
inactive: all other assays above

NNC(=O)c1cccc(C(=O)NN)c1
inactive: all assays above

Nc1ccc(Cl)cc1Cl
not listed: [7]
inactive: all other assays above

COCCOCCOCCOCCOC
inactive: all assays above

CO[Si](OC)(OC)c1ccccc1
inactive: all assays above

CCCCC(CC)COC(=O)c1ccccc1 (stereo not drawn)
active: [2] 27.6 µM
not listed: [7]
inactive: all other assays above
